Results filed as inconclusive are left out. Unmarked numbers belong to inactive results. Calls of active or inactive are those of the source. Calls come from the whole dose curve; as a rule, active = well fitted cell-killing curve with a large enough effect in the repeat runs; inconclusive = weak or mixed curves; inactive = flat fitted curve, though single readings scatter.
% is set by controls: 0 for no effect and ±100 for the full control effect.

This test is described as follows: qHTS RealTime-Glo MT Cell Viability Assay in HepG2 cells - 16 hour (AID 1224885). Note: nearly all actives have a fitted effect of over 50% in size. The note with it: RealTime-Glo luminescence; series mostly up to 76.8 µM; activity change, negative = cytotoxic: at the top concentration. The text has this: U.S. Tox21 Program National Center for Advancing Translational Sciences [NCATS] NIH Chemical Genomics Center [NCGC] U.S. Environmental Protection Agency [EPA] National Institutes of Environmental Health Sciences [NIEHS] National Toxicology Program [NTP] U.S. Food and Drug Administration [FDA] Tox21 Assay Overview: Measure of cell viability is critical in the cell-base assay. Analysis of cell viability is necessary for the characterization of cell responses to cytotoxic drugs and environmental stress. A RealTime-Glo MT Cell Viability Assay to monitor cell viability in real time of continues cell culture during 40 hours of compound treatment was used to screen Tox21 10K library compounds in HepG2 cells. The RealTime-Glo MT Cell Viability Assay is a nonlytic, homogeneous, bioluminescent method to measure cell viability in real time using a simple, plate-based method. The assay involves adding NanoLuc luciferase and a cell-permeant prosubstrate to cells in culture. Viable cells reduce the proprietary prosubstrate to generate a substrate for NanoLuc luciferase. This substrate diffuses from cells into the surrounding culture medium, where it is rapidly used by the NanoLuc Enzyme to produce a luminescent signal. The signal correlates with the number of viable cells, making the assay well suited for cytotoxicity studies.
Tox21 Assay Protocol Summary: The mixture of HepG2 cell suspension and reagents were dispensed at 600cells/6 ul/well in 1536-well tissue culture treated black solid bottom plates using a Multidrop dispenser. After the assay plates were incubated at a 37 C/5% CO2 incubator for 5 hours, 23 nL of compounds dissolved in DMSO, positive and negative controls was transferred to the assay plate by a pintool work station. The plates were incubated at 37 C for 40 hours. The luminescence intensity were measured at 0h, 8h, 16h, 24h, 32h and 40h time points using ViewLux plate reader during compound treatment.
A general note: Quantitative high-throughput screening tests each substance at several concentrations.
For the compound `Nc1ccccc1[N+](=O)[O-]`, the compound was classed as inactive.

For `COS(C)(=O)=O`, the result was inactive.

On to `CC[C@H](C)C(=O)O[C@H]1C[C@@H](C)C=C2C=C[C@H](C)[C@H](CC[C@@H]3C[C@@H](O)CC(=O)O3)[C@H]21`, for which the compound was called inactive.

Take `CCCCCOC(C)=O`: the compound was classed as inactive.

Turning to `O=C(O)c1ccc2c(c1)C(=O)OC2=O`, the compound was called inactive.

On to `CCCCC(CC)CO` (stereo not given), for which the compound was called inactive.

As for `O=[N+]([O-])c1ccc(/C=C/c2ccc([N+](=O)[O-])cc2S(=O)(=O)O)c(S(=O)(=O)O)c1`, the compound was called inactive.

Turning to `CCCCCCCCCCCCS`, the result was inactive.

On to `CCCCC(CC)COC(=O)CS` (stereo not given), for which the compound was called inactive.

With `O=C=NCCCCCCN=C=O`, the compound was classed as inactive.

Take `CCCCCCCCC/C=C/CC1CC(=O)OC1=O` (stereo not given): the compound was called inactive.

On to `C[Si](O[Si](C)(C)C)O[Si](C)(C)C`, for which the outcome was inactive.

Consider `Cc1cc(C)c(C)cc1C`, for which the result was inactive.

For the compound `CCCCC(CC)COC(=O)C(C#N)=C(c1ccccc1)c1ccccc1` (stereo not given), the call was inactive.

On to `CC(=O)c1ccccc1`, for which the compound was called inactive.

In the case of `C/C=C1/CC2C=CC1C2` (stereo not given), the compound was classed as inactive.

As for `ON=C1CCCCC1`, the compound was called inactive.

As to `CN(C)CCC(c1ccc(Cl)cc1)c1ccccn1` (stereo not given), the outcome was inactive.

For `Cc1occc(=O)c1O`, the call was inactive.

In the case of `CCCCN(CCCC)CCCC`, the call was inactive.

As for `OCCOCCN1CCN(C2=Nc3ccccc3Sc3ccccc32)CC1`, the compound was classed as inactive.

As for `CN(C)CCCN`, the outcome was inactive.

Take `c1ccc2c(c1)ccc1ccccc12`: the outcome was inactive.

Take `CCOC(=O)NNc1nncc2ccccc12`: the compound was called inactive.

Take `O=P(OC(CCl)CCl)(OC(CCl)CCl)OC(CCl)CCl`: the result was inactive.

Consider `Oc1cccc2ccccc12`, for which the result was inactive.

For `O=C(OCCOCCOC(=O)c1ccccc1)c1ccccc1`, the call was inactive.

As for `C=C(C)C(=O)OCCOCCOCCOC(=O)C(=C)C`, the outcome was inactive.

As for `CC(C)(C)[C@@H](O)[C@@H](Cc1ccc(Cl)cc1)n1cncn1`, the result was inactive.

On to `COCCCOc1ccnc(CS(=O)c2nc3ccccc3[nH]2)c1C` (stereo not given), for which the call was inactive.

For the compound `Cc1ccc(S(N)(=O)=O)cc1`, the outcome was inactive.

Turning to `O=C(O)c1cc(O)c(O)c(O)c1`, the “activity change, negative = cytotoxic” value was -7.15% [at 35.3 µM].

For the compound `FC(F)(F)c1ccc(Cl)c(Cl)c1`, the compound was classed as inactive.

Regarding `CC(O)COCC(C)O` (stereo not given), the compound was called inactive.

With `CCN(CC)c1ccc(C(=O)c2ccccc2C(=O)O)c(O)c1`, the outcome was inactive.

For `CC(C)CC(=O)CC(C)C`, the result was inactive.

As to `CCc1cccc(C)c1N`, the call was inactive.

With `c1ccc2scnc2c1`, the compound was called inactive.

On to `CC(=O)CC(=O)Nc1ccccc1C`, for which the outcome was inactive.

As for `CCCCCCCCCCCCc1ccccc1`, the compound was called inactive.
